PD-1 reverse act = reversal of PD-1 mediated T-cell inhibition. primary human CD4 T cells, PD-L1 beads, CellTiter-Glo 96 h. AID 2316. 29,000 tested, under 10 active. activation, % (no concentration beside the values); call rule not given here;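 further: 0% = median vehicle wells and 100% = positive control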
MITF inhib = inhibitors of MITF; TRPM1 promoter luciferase, luminescence, 24 h; 0.28% of 37,000 active; AID 2240; inhibition, % (test concentration not listed); in the data active means inhibition above about 85%; inconclusive means no clear call, values can overlap the other calls; inactive means below about 68%;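 further: human melanocyte line stably carrying TRPM1 promoter luciferase reporter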
NOMO-1 viab = STK33 inhibitor candidate reducing NOMO-1 cell viability; NOMO-1 AML viability, CellTiter-Glo luminescence, 72 h; inhibition, % (concentration not given with the values); 7.5% of 37,000 active; AID 2330; in the data active means inhibition above about 80%; inconclusive means no clear call, values can overlap the other calls
Hedgehog inh = Sonic Hedgehog pathway inhibition. inhibition, % (test concentration not listed). Shh-LIGHT2 Gli-luciferase reporter, 30 h. 2.1% of 22,000 active;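 active means mean inhibition across valid replicates above about 65%, limit read from the data; inconclusive means mean under the limit, yet half or more replicates past it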;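 further: pathway switched on by Shh-conditioned medium diluted 1 in 25 in low serum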
* marks the source's active call; other numbers are inactive results; ? = inconclusive; . = not tested or not shown. A selection: hits, their analogues and other compounds. The true share with any hit is near 8.1%.

SMILES	PD-1 reverse act	MITF inhib	NOMO-1 viab	Hedgehog inh
COC(=O)C1=C(C)NC(C)=C(C(=O)OCCCN2CCC(c3ccccc3)(c3ccccc3)CC2)C1c1cccc([N+](=O)[O-])c1 (stereo not given)	.	110*	120*	72*
N#Cc1cccc(CSc2nnc(SCc3cccc(C#N)c3)s2)c1	1	21	17	68*
C[C@H]1CN([C@@H](C)CO)C(=O)Cc2cc(NC(=O)Cc3cn(C)c4ccccc34)ccc2O[C@H]1CN(C)Cc1ccc2c(c1)OCO2	0	3	26	-14
COc1ccc(C(=O)N(CC#N)CC#N)cc1	0	-12	-20	-15
C[C@@H]1CN([C@H](C)CO)C(=O)Cc2cc(NC(=O)Cc3cn(C)c4ccccc34)ccc2O[C@@H]1CN(C)Cc1ccc(-c2ccccc2)cc1	-5	26	110*	1
C[C@@H]1CN([C@H](C)CO)C(=O)Cc2cc(NC(=O)Nc3ccc4c(c3)OCO4)ccc2O[C@H]1CN(C)Cc1ccc(-c2ccccc2)cc1	2	0	98*	-29
C[C@@H]1CN([C@H](C)CO)C(=O)c2cc(NC(=O)Nc3ccccc3)ccc2O[C@@H]1CN(C)C(=O)Nc1cccc2ccccc12	-5	-7	90*	10
CCc1cc(C(=O)OC)c(NC(=O)c2cc(-c3cccnc3)nc3ccc(Br)cc23)s1	1	12	89*	.
C[C@@H]1CCCCO[C@@H](CN(C)Cc2ccc(C(=O)Nc3ccccc3N)cc2)[C@@H](C)CN([C@H](C)CO)C(=O)c2cc(NC(=O)Nc3ccc(F)cc3)ccc2O1	1	-16	111*	.
COc1ccc(S(=O)(=O)N(C)C[C@@H]2Oc3ccc(NC(=O)Nc4ccc5c(c4)OCO5)cc3CC(=O)N([C@H](C)CO)C[C@@H]2C)cc1	1	34	114*	-27
COc1cc2c(c(OC)c1OC)-c1ccc(OC)c(=O)cc1[C@@H](NC(C)=O)CC2	.	55	118*	91*
Cn1c(SCC(=O)Nc2ccc(Br)cc2)nnc1-c1cccnc1	1	18	7	.
CC(C)(C)c1cc(C(F)(F)F)c(C#N)c(SCC(=O)Nc2sc3c(c2C#N)CCCC3)n1	.	22	97*	.
C[C@H]1CN([C@@H](C)CO)C(=O)c2cc(NC(=O)Nc3ccc(C(F)(F)F)cc3)ccc2O[C@@H]1CN(C)Cc1ccc2c(c1)OCO2	-5	-12	101*	.
COC(=O)c1ccc(OC(=O)CS(=O)c2ccc(C(F)(F)F)cc2[N+](=O)[O-])cc1 (stereo not given)	.	26	109*	.
COc1ccc2c(c1)c(=O)oc1cc(OC(C)C)ccc12	-3	9	35	-150
C[C@@H]1CN([C@H](C)CO)C(=O)c2cccc(NS(C)(=O)=O)c2O[C@@H]1CN(C)Cc1ccc(C(=O)Nc2ccccc2N)cc1	-1	1	77	.
O=C(c1ccc([N+](=O)[O-])cc1)n1nc(-c2ccc(Cl)cc2)nc1NCc1ccco1	-4	4	?	.
C[C@@H]1CN([C@@H](C)CO)C(=O)c2cc(NC(=O)Nc3ccc(C(F)(F)F)cc3)ccc2O[C@@H]1CN(C)S(=O)(=O)c1cccs1	-3	43	109*	44
C=C(C)C(=O)O[C@H]1C[C@@]2(C)O[C@@H]2[C@H]2O[C@H]2C(=C)[C@@H](O)[C@H]2OC(=O)C(=C)[C@@H]21	.	.	.	8
COC(=O)c1ccccc1NC(=O)CSc1nc2c(c(C(F)(F)F)n1)CCCC2	.	-10	16	.
O=C(CSc1nc2ccccc2o1)Nc1ccc(I)cc1	.	-15	24	.
C[C@H](CO)N1C[C@H](C)[C@H](CN(C)Cc2ccc(-c3ccccc3)cc2)Oc2c(NC(=O)C3CC3)cccc2C1=O	-6	-5	50	16
COc1ccc(-c2nc3cc(NC(=O)COc4ccc([N+](=O)[O-])cc4)ccc3o2)cc1Cl	0	37	22	.
C[C@@H]1CN([C@H](C)CO)C(=O)c2cccc(NC(=O)Nc3ccc4c(c3)OCO4)c2O[C@H]1CN(C)C(=O)Nc1ccc2c(c1)OCO2	1	-3	-11	19
SMILES	PD-1 reverse act	MITF inhib	NOMO-1 viab	Hedgehog inh
CCOC(=O)c1c(NC(=O)CSc2nnc(C)s2)sc(C)c1C	0	-11	9	.
CSc1cccc(NC(=O)C(C)N(c2ccc(C)cc2)S(C)(=O)=O)c1 (stereo not given)	-3	-4	31	.
O=C(O)c1c2c(nc3ccccc13)CCC(c1ccccc1)C2 (stereo not given)	1	-5	-6	.
Cc1ccc(S(=O)(=O)Nc2cccc3c2O[C@H](CN(C)Cc2ccc(C(=O)Nc4ccccc4N)cc2)[C@@H](C)CN([C@@H](C)CO)C3=O)cc1	-1	33	121*	.
C[C@H](CO)N1C[C@H](C)[C@H](CN(C)Cc2ccc3c(c2)OCO3)Oc2ccc(NC(=O)Nc3ccc(C(F)(F)F)cc3)cc2C1=O	0	1	99*	8
CN(CCO)S(=O)(=O)c1cccc(C(=O)O)c1	-2	10	-7	.
CC(C)CC1NC(=O)C2CCCN2C1=O (stereo not given)	0	-3	-4	7
Cc1ccc(S(=O)(=O)Nc2ccc3c(c2)C(=O)N([C@H](C)CO)C[C@H](C)[C@H](CN(C)C(=O)Nc2ccc(C(F)(F)F)cc2)O3)cc1	-2	13	40	.
COc1ccc(-c2nnc3c4ccccc4c(C)nn23)cc1S(=O)(=O)NCc1ccccc1	0	41	47	.
COC(=O)c1c(NC(=O)CCN2C(=O)c3ccccc3C2=O)sc(C)c1-c1ccccc1	0	-12	-17	.
COc1ccc(S(=O)(=O)Nc2ccc3c(c2)C(=O)N([C@H](C)CO)C[C@H](C)[C@H](CN(C)C(=O)Nc2ccc(C(F)(F)F)cc2)OCCCC[C@@H](C)O3)cc1	-6	32	134*	-22
O=C(CCN1CCCCC1)N1N=C(c2ccc(Cl)cc2)CC1c1ccco1 (stereo not given)	-4	8	18	.
COc1ccc(S(=O)(=O)Nc2ccc3c(c2)C(=O)N([C@@H](C)CO)C[C@H](C)[C@@H](CN(C)Cc2ccc(Oc4ccccc4)cc2)O3)cc1	0	9	71	36
COc1ccc(-n2c(CC#N)nnc2SCc2c(C)c(C)c(C)c(C)c2C)cc1	0	11	102*	19
CCOC(=O)CNC(=O)c1cc(-c2ccccn2)nc2c(C)c(Cl)ccc12	.	-24	97*	.
CCOC(=O)c1cc(-c2ccc(Cl)cc2)[nH]c(=O)c1C#N	0	7	-13	9
COc1cc2c(cc1NC(=O)COc1ccc(Br)cc1Cl)oc1ccccc12	0	-4	128*	.
C/C=C(\C)C(=O)O[C@H]1[C@H](OC(C)=O)[C@@]2(CO)C(CC1(C)C)C1=CCC3[C@@]4(C)CC[C@H](O[C@@H]5O[C@H](C(=O)O)[C@@H](O)[C@H](O[C@@H]6O[C@H](CO)[C@H](O)[C@H](O)[C@H]6O[C@@H]6O[C@@H](C)[C@H](O)[C@@H](O)[C@H]6O)[C@H]5O[C@@H]5O[C@H](CO)[C@@H](O)[C@H](O)[C@H]5O)C(C)(C)C4CC[C@@]3(C)[C@]1(C)C[C@H]2O (stereo not given in full)	.	.	.	111*
CSc1sc(C(=O)Sc2ccccc2)c2c1S(=O)(=O)N(C)c1ccccc1-2	-1	-2	121*	9
COc1ccc(CCNC(=S)n2cc(C)cn2)cc1OC	-12	55	111*	.
CC1=C(C(=O)OCCc2ccccc2)C(c2ccc(N(C)C)cc2)NC(=S)N1 (stereo not given)	-5	-11	11	.
Cc1ccc(S(=O)(=O)Nc2ccc3c(c2)C(=O)N([C@H](C)CO)C[C@H](C)[C@@H](CN(C)Cc2ccc(C(F)(F)F)cc2)OCCCC[C@@H](C)O3)cc1	.	47	112*	.
CC(=O)Nc1ccc(C(=O)Nc2ccc(S(=O)(=O)Nc3nccs3)cc2)cc1	3	5	-18	.
C[C@@H]1CN([C@@H](C)CO)C(=O)c2cc(NS(=O)(=O)c3ccccc3)ccc2O[C@@H]1CN(C)Cc1ccc(Oc2ccccc2)cc1	-3	23	118*	22
O=C(COC(=O)C1CC=CCC1C(=O)OCC(=O)c1ccc(Cl)cc1)c1ccc(Cl)cc1 (stereo not given)	-2	4	45	.
